Screening results from PubChem BioAssay.
This is a sample that favours compounds with a hit; in the whole collection about 10% have one here.
SW480 rereplic: A quantitative high throughput screen for small molecules that induce DNA re-replication in SW480 colon adenocarcinoma cells; AID 624297, 2012; SW480 DNA re-replication, Hoechst DNA content imaging, 48 h; 1.8% of 340,000 active; Potency, µM (top dose mostly 46.1 µM), most hits filed as activators; note: nearly all actives have a fitted effect of over 55% in size
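Per well, 250 cells were exposed to pinned compound for 48 hr. Nuclear DNA was visualised with Hoechst (40 min, 37 C) and total object intensity recorded by fluorescence scanning.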
KB-V1 MDR tox: qHTS assay for MDR1-selective chemotherapeutics: Primary screen using the drug-selected MDR subline cells KB-V1; KB-V1 MDR cells viability, CellTiter-Glo, 72 h; 3.4% of 400,000 active; Potency, µM (top dose mostly 46.1 µM), usual class: cytotoxic; note: nearly all actives have a fitted effect of over 60% in size
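Cytotoxicity via CellTiter-Glo luminescence after 72 h compound exposure at 37 degrees C. Cells: drug-selected KB-V1 line, DMEM phenol-red free plus 10% FBS. Compounds tested at multiple concentrations; normalized data fitted to concentration-effect curves.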
RORg inh: qHTS for inhibitors of ROR gamma transcriptional activity; Drosophila S2 Gal4-RORgamma UAS-luciferase reporter, 20 h; Potency, µM (titrated, usually from 53.6 µM), usual class: inhibitors; 5.4% of 310,000 active; AID 2551, 2010; note: nearly all actives have a fitted effect of over 60% in size
Target sequence (P51450 whole entry, looked up, the tested form may be a part): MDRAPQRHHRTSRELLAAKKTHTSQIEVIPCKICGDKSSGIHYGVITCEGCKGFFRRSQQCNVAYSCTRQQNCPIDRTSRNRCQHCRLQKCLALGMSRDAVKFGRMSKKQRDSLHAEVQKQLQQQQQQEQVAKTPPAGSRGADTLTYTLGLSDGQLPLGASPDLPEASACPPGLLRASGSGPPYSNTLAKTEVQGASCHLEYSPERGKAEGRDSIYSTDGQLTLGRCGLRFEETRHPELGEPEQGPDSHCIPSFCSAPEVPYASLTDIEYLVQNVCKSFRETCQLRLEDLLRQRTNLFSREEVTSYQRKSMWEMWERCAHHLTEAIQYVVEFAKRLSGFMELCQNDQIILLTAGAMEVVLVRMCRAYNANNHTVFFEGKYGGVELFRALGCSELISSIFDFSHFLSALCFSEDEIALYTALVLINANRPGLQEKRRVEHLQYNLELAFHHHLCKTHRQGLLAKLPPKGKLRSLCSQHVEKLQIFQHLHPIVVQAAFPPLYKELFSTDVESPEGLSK
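In this cell-based reporter format, copper sulfate (700 uM final) drives Gal4–ROR gamma fusion expression from a metallothionein promoter in Drosophila Schneider cells; compounds preincubated 1 hr, reporter read after 20 hr at ambient temperature.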
KB-3-1 cytotox: qHTS assay for MDR1-selective chemotherapeutics: Primary screen using the parental adenocarcinoma cell KB-3-1. 1.4% of 400,000 active. KB-3-1 viability, CellTiter-Glo ATP luminescence, 72 h. Potency, µM (titrated, usually from 46.1 µM), most hits filed as cytotoxic; note: nearly all actives have a fitted effect of over 60% in size
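72 h, 37 °C compound treatment of KB-3-1 parental cells; CellTiter-Glo added, 10 min, luminescence read. Data corrected against DMSO-only plates and normalized before curve fitting.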
Gal4-VP16 FLuc: VP16 counterscreen qHTS for inhibitors of ROR gamma transcriptional activity. Potency, µM (series often up to 53.6 µM), actives largely listed as inhibitors. Drosophila S2 Gal4-VP16 UAS-luciferase, luminescence, 20 h. 3.5% of 310,000 active;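 note: Gal4-VP16 expression switched on by copper sulfate through the metallothionein promoter; nearly all actives have a fitted effect of over 50% in size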
MCF10A rereplic: A quantitative high throughput screen for small molecules that induce DNA re-replication in MCF 10a normal breast cells | 2.9% of 350,000 active | Potency, µM (doses to about 46.1 µM), usual class: activators | MCF 10A DNA re-replication, Hoechst nuclear intensity, 48 h | AID 624296, 2012; note: nearly all actives have a fitted effect of over 50% in size
Of the large screens only hits and unclear results are named; the others gave an inactive call. Calls come from the whole dose curve; as a rule, active = well fitted curve in the direction sought with a large enough effect; inconclusive = small, poorly fitted or top-dose-only effect, or another doubt; inactive = no such curve, though single readings can be large; an effect the other way counts as inactive or inconclusive.

C#CCn1c(=O)c2c(nc(/C=C/c3cccc(OC)c3)n2C)n(CCCO)c1=O	none (no result: SW480 rereplic, KB-V1 MDR tox, KB-3-1 cytotox, MCF10A rereplic)
COC(=O)C(C(C)=O)C(NC(=O)NCc1ccccc1)c1ccccc1 (centres undefined)	none (no result: SW480 rereplic, KB-V1 MDR tox, KB-3-1 cytotox, MCF10A rereplic)
Cc1ccc(-c2noc(CCC(=O)Nc3cccc(C(=O)NC4CC4)c3)n2)cc1	none (no result: SW480 rereplic, RORg inh, Gal4-VP16 FLuc, MCF10A rereplic)
COc1ccc(-c2sc3ccc(OC)cc3c2C#Cc2cncn2C)cc1	KB-V1 MDR tox inconclusive, KB-3-1 cytotox inconclusive, MCF10A rereplic inconclusive (no result: RORg inh, Gal4-VP16 FLuc)
Cc1onc(-c2ccccc2Cl)c1C(=O)Nc1ccccc1	none
O=C(O)CCc1ccc(-c2ccccc2)n1NC(=O)c1cccs1	SW480 rereplic 23µM
Cc1c(Cl)cccc1NC(=O)CC(c1cccs1)N1Cc2ccccc2C1=O (centres undefined)	KB-V1 MDR tox inconclusive (no result: SW480 rereplic, RORg inh, Gal4-VP16 FLuc, MCF10A rereplic)
O=c1[nH]c(NCCO)nc2c1C1(CCCC1)Cc1ccccc1-2	MCF10A rereplic inconclusive
Cc1ccc2ccc(C3C(=O)c4ccccc4C3=O)nc2c1	none (no result: RORg inh, Gal4-VP16 FLuc)
COc1cccc(C(=O)NC(=S)Nc2ccc(Cl)cc2C(=O)O)c1	RORg inh 10µM, Gal4-VP16 FLuc 7.1µM
Cc1ccc2oc(/N=C(\N)NC(=O)C3CC3)nc2c1	SW480 rereplic 9.2µM, KB-V1 MDR tox 5.2µM, RORg inh 7.1µM, KB-3-1 cytotox inconclusive, Gal4-VP16 FLuc inconclusive, MCF10A rereplic inconclusive
C(=N\Nc1nc2ccccc2[nH]1)/c1ccc2c(c1)OCO2	RORg inh 13µM, Gal4-VP16 FLuc inconclusive
O=C(c1ccccc1)c1ccc(-n2ccnc2)c([N+](=O)[O-])c1	KB-V1 MDR tox 18µM
Cc1ccc(S(=O)(=O)Nc2ccc3c(c2)nc(CCN2CCN(c4ccccn4)CC2)n3C)cc1	SW480 rereplic 1µM
COc1ccc(CCNC(=O)c2ccc3c(c2)CCN3S(=O)(=O)c2ccc(C)cc2)cc1	KB-V1 MDR tox inconclusive (no result: SW480 rereplic, RORg inh, Gal4-VP16 FLuc, MCF10A rereplic)
Cc1cc(OCc2nc(N)nc(N)c2-c2ccc(Cl)c(Cl)c2)ccc1[N+](=O)[O-]	SW480 rereplic inconclusive, KB-V1 MDR tox 1µM, KB-3-1 cytotox 2.1µM, MCF10A rereplic inconclusive (no result: RORg inh, Gal4-VP16 FLuc)
CC(C)Cn1c(=O)c(C(=O)Nc2ccncc2)c(O)c2ccccc21	SW480 rereplic inconclusive, KB-3-1 cytotox 7.3µM, MCF10A rereplic inconclusive (no result: RORg inh, Gal4-VP16 FLuc)
O=C(COc1ccccc1Cc1ccccc1)Nc1cccc(S(=O)(=O)N2CCOCC2)c1	KB-V1 MDR tox 5.2µM, KB-3-1 cytotox inconclusive (no result: RORg inh, Gal4-VP16 FLuc)
Cc1ccc2oc(-c3ccc(C)c(NC(=O)/C=C/c4ccc(Cl)cc4)c3)nc2c1	none (no result: SW480 rereplic, RORg inh, Gal4-VP16 FLuc, MCF10A rereplic)
COc1ccc(CCC(=O)Nc2c(-c3ccc(N(C)C)cc3)[nH][nH]c2=O)cc1	KB-3-1 cytotox inconclusive (no result: SW480 rereplic, RORg inh, Gal4-VP16 FLuc, MCF10A rereplic)
CC1CCN(c2c(NCc3ccc(C(=O)N(C)C4CCCCC4)cc3)c(=O)c2=O)CC1	none
CN1CCC(=C2c3ccccc3Sc3ccccc32)CC1	SW480 rereplic inconclusive, KB-V1 MDR tox inconclusive, Gal4-VP16 FLuc inconclusive, MCF10A rereplic 27µM
Cc1ccc2cc(C)c3nnc(SCC(=O)c4cccs4)n3c2c1C	none
COc1ccc2[nH]cc(CCNc3ncncc3-c3ccccc3C(F)(F)F)c2c1	RORg inh inconclusive (no result: SW480 rereplic, KB-V1 MDR tox, KB-3-1 cytotox, MCF10A rereplic)
CN(C)c1ccc(/C=N/NC(=O)c2ccccc2O)o1	none
COCCCNC(=S)NNC(=O)c1csc2ccccc12	Gal4-VP16 FLuc inconclusive
CCCCc1ccc(-n2nc3cc(Cl)c(NC(=O)c4ccc(OC)cc4)cc3n2)cc1	none (no result: SW480 rereplic, RORg inh, Gal4-VP16 FLuc, MCF10A rereplic)
